Experimental findings from paper PMC7862700, “An all-to-all approach to the identification of sequence-specific readers for epigenetic DNA modifications on cytosine” are described below.

Assay in all cases: DAPPL (digital affinity profiling via proximity ligation, sequencing); 10 mM Tris-HCl pH 7.5, 50 mM NaCl, 1 mM DTT, 4% glycerol, room temperature, 30 min; GST-TFs on glutathione beads, 16-mer random dsDNA library, 0.1% formaldehyde crosslink after washing; high values mean tight binding
The target in test [1] is T1, FEV (Homo sapiens, UniProt Q99581 1-238).
T1 sequence: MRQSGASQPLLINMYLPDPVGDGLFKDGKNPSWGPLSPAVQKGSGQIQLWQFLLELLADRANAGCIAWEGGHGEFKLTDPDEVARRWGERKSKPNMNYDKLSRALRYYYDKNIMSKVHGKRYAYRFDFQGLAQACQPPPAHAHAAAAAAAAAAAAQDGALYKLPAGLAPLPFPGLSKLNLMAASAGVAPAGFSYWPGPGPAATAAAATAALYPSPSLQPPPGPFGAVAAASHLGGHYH
To be noted: protein: recombinant; tags: N-terminal GST; dsDNA, one strand shown. An outline of the steps:
(§1)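 In yeast, human transcription factors were expressed with a GST fusion, then pulled down on glutathione beads and given DNA barcodes. Pooled with a tag-only sample, they were exposed to 200 nmole of a 16-mer random double-stranded DNA library (Tris/NaCl/DTT/glycerol buffer, room temperature, 30 min), washed, crosslinked with 0.1% formaldehyde, proximity-ligated using BsaI/T4 ligase for 1 h at 37 °C, PCR-amplified and read on an Illumina NextSeq500. Each hexamer's frequency of reads for a factor, divided by the matching frequency for the tag-only sample, gives the binding signal.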

Test [2] deals with ETV5 (Homo sapiens, UniProt P41161 1-510). The following applies: protein: recombinant; tags: N-terminal GST; dsDNA, one strand shown. Put shortly: as §1
ETV5, sequence (P41161 whole entry): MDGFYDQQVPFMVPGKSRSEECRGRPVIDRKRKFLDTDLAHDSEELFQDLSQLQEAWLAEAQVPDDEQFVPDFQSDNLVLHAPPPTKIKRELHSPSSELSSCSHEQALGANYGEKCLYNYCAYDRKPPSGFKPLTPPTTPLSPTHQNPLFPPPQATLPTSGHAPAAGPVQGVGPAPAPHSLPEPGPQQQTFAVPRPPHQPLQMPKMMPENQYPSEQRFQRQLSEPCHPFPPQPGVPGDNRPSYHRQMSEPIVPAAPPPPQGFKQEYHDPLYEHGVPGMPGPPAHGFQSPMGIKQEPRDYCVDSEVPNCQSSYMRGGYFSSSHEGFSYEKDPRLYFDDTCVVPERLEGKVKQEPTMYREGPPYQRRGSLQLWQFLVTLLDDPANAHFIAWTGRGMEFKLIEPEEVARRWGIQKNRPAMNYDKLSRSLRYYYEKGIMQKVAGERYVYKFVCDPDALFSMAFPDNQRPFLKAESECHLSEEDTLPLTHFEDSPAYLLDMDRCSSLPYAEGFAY
In test [3] the target is HSF1 (Homo sapiens, UniProt Q00613 1-529). The following applies: protein: recombinant; tags: N-terminal GST; chain copies: 3; dsDNA, one strand shown. An outline of the steps:
as §1

The target in test [4] is T2, SPIC (Homo sapiens, UniProt Q8N5J4 1-248).
T2 sequence: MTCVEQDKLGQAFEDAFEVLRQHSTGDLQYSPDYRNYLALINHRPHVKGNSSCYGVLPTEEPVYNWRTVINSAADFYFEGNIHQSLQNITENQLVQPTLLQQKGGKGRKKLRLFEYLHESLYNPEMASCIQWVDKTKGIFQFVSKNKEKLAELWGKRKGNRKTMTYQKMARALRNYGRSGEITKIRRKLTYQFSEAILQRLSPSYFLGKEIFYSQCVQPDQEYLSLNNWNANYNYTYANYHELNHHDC
The following applies: protein: recombinant; tags: N-terminal GST; dsDNA, one strand shown. An outline of the steps:
as §1

Test [5] addresses ELF4 (Homo sapiens, UniProt Q99607 1-663). The following applies: protein: recombinant; tags: N-terminal GST; dsDNA, one strand shown. Put shortly:
as §1

In test [6] the target is T3, ELK4 (Homo sapiens, UniProt P28324-2 1-405).
T3 sequence: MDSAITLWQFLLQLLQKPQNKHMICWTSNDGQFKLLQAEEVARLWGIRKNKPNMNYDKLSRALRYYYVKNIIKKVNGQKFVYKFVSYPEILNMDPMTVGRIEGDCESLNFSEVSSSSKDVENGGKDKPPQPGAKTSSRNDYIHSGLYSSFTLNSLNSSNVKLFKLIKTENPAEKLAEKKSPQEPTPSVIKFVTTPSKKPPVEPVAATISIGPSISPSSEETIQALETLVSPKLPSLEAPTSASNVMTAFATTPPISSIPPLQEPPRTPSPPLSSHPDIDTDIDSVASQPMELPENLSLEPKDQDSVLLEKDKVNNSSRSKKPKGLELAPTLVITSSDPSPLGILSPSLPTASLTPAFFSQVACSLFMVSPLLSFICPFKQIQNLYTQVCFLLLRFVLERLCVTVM
To be noted: protein: recombinant; tags: N-terminal GST; dsDNA, one strand shown. An outline of the steps:
as §1

In test [7] the target is T4, ETV2 (Homo sapiens, UniProt O00321 1-342).
T4 sequence: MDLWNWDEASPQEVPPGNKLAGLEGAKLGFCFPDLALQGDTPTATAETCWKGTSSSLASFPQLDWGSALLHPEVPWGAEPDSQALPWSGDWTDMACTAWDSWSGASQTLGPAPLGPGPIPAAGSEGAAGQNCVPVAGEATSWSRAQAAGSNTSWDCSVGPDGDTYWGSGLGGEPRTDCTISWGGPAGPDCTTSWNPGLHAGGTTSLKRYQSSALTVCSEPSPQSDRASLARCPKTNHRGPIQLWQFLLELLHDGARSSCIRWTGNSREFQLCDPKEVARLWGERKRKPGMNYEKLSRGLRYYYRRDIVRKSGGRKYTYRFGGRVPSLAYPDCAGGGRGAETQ
The following applies: protein: recombinant; tags: N-terminal GST; dsDNA, one strand shown. Put shortly:
as §1

For test [8], the target named is T5, ELF3 (Homo sapiens, UniProt P78545 1-371).
T5 sequence: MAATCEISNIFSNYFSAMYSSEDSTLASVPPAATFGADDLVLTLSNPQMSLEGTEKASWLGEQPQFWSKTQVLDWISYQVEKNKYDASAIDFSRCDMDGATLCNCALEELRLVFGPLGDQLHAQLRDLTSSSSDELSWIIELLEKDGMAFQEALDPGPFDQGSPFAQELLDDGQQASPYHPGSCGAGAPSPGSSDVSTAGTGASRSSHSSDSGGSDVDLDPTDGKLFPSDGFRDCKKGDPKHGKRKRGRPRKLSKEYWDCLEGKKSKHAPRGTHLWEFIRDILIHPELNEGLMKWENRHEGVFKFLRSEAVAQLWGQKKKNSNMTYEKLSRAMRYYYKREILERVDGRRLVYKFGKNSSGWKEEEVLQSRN
The following applies: protein: recombinant; tags: N-terminal GST; dsDNA, one strand shown. An outline of the steps: as §1

Test [9] concerns the target CRX (Homo sapiens, UniProt O43186 1-299). To be noted: protein: recombinant; tags: N-terminal GST; dsDNA, one strand shown. An outline of the steps:
as §1

The target of test [10] is ETV1 (Homo sapiens, UniProt P50549 1-477). To be noted: protein: recombinant; tags: N-terminal GST; dsDNA, one strand shown. Put shortly: as §1
ETV1, sequence (P50549 whole entry): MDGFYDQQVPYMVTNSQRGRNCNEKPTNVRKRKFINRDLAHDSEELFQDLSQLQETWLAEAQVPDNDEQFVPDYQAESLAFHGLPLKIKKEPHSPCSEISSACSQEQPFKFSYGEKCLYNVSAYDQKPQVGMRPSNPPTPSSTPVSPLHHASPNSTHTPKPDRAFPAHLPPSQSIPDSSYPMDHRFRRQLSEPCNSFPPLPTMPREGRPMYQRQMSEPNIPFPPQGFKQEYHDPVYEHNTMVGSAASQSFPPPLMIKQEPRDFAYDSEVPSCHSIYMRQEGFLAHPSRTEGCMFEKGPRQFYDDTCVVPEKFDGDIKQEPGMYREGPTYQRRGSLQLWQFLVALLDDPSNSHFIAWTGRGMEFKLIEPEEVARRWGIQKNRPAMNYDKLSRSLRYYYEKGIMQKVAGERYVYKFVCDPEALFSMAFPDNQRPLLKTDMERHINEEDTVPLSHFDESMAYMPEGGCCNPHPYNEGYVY

HSF1, sequence (Q00613 whole entry): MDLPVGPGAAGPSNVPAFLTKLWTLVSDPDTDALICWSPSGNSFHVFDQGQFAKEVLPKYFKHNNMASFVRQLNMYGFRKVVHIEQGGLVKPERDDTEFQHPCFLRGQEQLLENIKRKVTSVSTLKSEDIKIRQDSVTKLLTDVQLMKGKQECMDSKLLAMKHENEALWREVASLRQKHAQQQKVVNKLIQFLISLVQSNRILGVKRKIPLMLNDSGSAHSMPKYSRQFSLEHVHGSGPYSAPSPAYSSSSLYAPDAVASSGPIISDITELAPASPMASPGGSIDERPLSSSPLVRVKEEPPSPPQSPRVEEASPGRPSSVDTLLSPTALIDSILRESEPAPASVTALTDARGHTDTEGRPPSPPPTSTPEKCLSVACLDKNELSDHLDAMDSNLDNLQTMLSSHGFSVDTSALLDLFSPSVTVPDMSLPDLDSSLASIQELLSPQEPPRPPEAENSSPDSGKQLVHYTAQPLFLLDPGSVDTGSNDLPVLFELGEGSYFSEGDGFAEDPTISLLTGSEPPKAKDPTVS
CRX, sequence (O43186 whole entry): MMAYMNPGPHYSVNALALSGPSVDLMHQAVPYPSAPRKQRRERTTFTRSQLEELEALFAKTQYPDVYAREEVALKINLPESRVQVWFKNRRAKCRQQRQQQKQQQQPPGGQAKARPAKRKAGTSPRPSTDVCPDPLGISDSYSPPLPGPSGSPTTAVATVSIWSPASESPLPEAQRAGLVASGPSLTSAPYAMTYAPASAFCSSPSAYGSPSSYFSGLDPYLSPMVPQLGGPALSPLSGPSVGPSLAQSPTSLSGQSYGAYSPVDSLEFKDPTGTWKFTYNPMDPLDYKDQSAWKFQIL
ELF4, sequence (Q99607 whole entry): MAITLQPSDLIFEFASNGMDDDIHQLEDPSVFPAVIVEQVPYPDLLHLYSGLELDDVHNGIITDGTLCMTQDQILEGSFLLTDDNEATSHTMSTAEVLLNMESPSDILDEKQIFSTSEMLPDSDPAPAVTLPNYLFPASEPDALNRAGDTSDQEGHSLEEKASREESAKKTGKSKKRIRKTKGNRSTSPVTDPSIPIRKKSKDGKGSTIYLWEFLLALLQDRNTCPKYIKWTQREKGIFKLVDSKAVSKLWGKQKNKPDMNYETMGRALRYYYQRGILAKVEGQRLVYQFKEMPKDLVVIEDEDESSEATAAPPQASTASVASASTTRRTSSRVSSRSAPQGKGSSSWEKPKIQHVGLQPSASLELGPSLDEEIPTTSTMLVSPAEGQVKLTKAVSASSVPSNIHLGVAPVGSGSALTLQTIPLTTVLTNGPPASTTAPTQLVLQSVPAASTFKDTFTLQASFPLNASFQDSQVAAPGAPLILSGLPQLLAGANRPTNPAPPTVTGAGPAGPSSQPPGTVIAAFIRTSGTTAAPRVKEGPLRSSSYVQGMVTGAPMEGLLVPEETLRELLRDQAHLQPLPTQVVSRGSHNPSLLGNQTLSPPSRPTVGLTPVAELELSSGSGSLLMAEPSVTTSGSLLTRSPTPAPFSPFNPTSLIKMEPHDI

With CTATTT, the binding signal in test [1] is 1.68 fold enrichment (6-mer frequency, TF over GST control); in test [2], 1.64 fold enrichment (6-mer frequency, TF over GST control); in [3] it was 1.45 fold enrichment (6-mer frequency, TF over GST control); in test [4], 2.07 fold enrichment (6-mer frequency, TF over GST control); in test [5] it was 1.69 fold enrichment (6-mer frequency, TF over GST control); in test [6], 1.88 fold enrichment (6-mer frequency, TF over GST control). Further, the binding signal in test [7] is 1.68 fold enrichment (6-mer frequency, TF over GST control); in test [8], 2.07 fold enrichment (6-mer frequency, TF over GST control); in [9] it was 1.64 fold enrichment (6-mer frequency, TF over GST control); in test [10] it was 1.74 fold enrichment (6-mer frequency, TF over GST control).

As for CCCCTC, the binding signal in test [1] is 1.41 fold enrichment (6-mer frequency, TF over GST control); in test [2], 1.37 fold enrichment (6-mer frequency, TF over GST control); in [3], 1.13 fold enrichment (6-mer frequency, TF over GST control); in test [4], 1.17 fold enrichment (6-mer frequency, TF over GST control); in test [5] it was 1.48 fold enrichment (6-mer frequency, TF over GST control); in test [6] it was 1.5 fold enrichment (6-mer frequency, TF over GST control). Further, the binding signal is 1.49 fold enrichment (6-mer frequency, TF over GST control) in [7]; 1.35 fold enrichment (6-mer frequency, TF over GST control) in test [8]; 1.14 fold enrichment (6-mer frequency, TF over GST control) in test [9]; 1.51 fold enrichment (6-mer frequency, TF over GST control) in test [10].

ATTGGT: the binding signal is 1.21 fold enrichment (6-mer frequency, TF over GST control) in test [1]; 1.29 fold enrichment (6-mer frequency, TF over GST control) in test [2]; 1.12 fold enrichment (6-mer frequency, TF over GST control) in [3]; 1.24 fold enrichment (6-mer frequency, TF over GST control) in [4]; 1.27 fold enrichment (6-mer frequency, TF over GST control) in test [5]; 1.19 fold enrichment (6-mer frequency, TF over GST control) in test [6]. In addition, the binding signal in test [7] was 1.01 fold enrichment (6-mer frequency, TF over GST control); in test [8], 1.14 fold enrichment (6-mer frequency, TF over GST control); in test [9], 1.2 fold enrichment (6-mer frequency, TF over GST control); in test [10], 1.29 fold enrichment (6-mer frequency, TF over GST control).

With CCCGCA, the binding signal in test [1] was 1.26 fold enrichment (6-mer frequency, TF over GST control); in test [2], 1.27 fold enrichment (6-mer frequency, TF over GST control); in test [3], 1.22 fold enrichment (6-mer frequency, TF over GST control); in [4] it was 1.27 fold enrichment (6-mer frequency, TF over GST control); in test [5], 1.34 fold enrichment (6-mer frequency, TF over GST control); in test [6] it was 1.35 fold enrichment (6-mer frequency, TF over GST control). For the same sequence, the binding signal is 1.28 fold enrichment (6-mer frequency, TF over GST control) in [7]; 1.36 fold enrichment (6-mer frequency, TF over GST control) in test [8]; 1.1 fold enrichment (6-mer frequency, TF over GST control) in test [9]; 1.23 fold enrichment (6-mer frequency, TF over GST control) in test [10].

In the case of AACATT, the binding signal is 1.2 fold enrichment (6-mer frequency, TF over GST control) in [1]; 1.31 fold enrichment (6-mer frequency, TF over GST control) in test [2]; 1.99 fold enrichment (6-mer frequency, TF over GST control) in test [3]; 1.21 fold enrichment (6-mer frequency, TF over GST control) in test [4]; 1.29 fold enrichment (6-mer frequency, TF over GST control) in test [5]; 1.31 fold enrichment (6-mer frequency, TF over GST control) in test [6]. The binding signal in test [7] is 1.29 fold enrichment (6-mer frequency, TF over GST control); in [8] it was 1.33 fold enrichment (6-mer frequency, TF over GST control); in [9], 1.34 fold enrichment (6-mer frequency, TF over GST control); in [10] it was 1.29 fold enrichment (6-mer frequency, TF over GST control).

For CATCCC, the binding signal in test [1] was 1.18 fold enrichment (6-mer frequency, TF over GST control); in [2], 1.31 fold enrichment (6-mer frequency, TF over GST control); in [3], 1.05 fold enrichment (6-mer frequency, TF over GST control); in test [4], 1.3 fold enrichment (6-mer frequency, TF over GST control); in test [5] it was 1.22 fold enrichment (6-mer frequency, TF over GST control); in test [6], 1.22 fold enrichment (6-mer frequency, TF over GST control). For the same sequence, the binding signal in test [7] was 1.15 fold enrichment (6-mer frequency, TF over GST control); in test [8], 1.27 fold enrichment (6-mer frequency, TF over GST control); in [9], 1.05 fold enrichment (6-mer frequency, TF over GST control); in test [10], 1.16 fold enrichment (6-mer frequency, TF over GST control).

Regarding CTCCGA, the binding signal in test [1] is 1.4 fold enrichment (6-mer frequency, TF over GST control); in [2], 1.3 fold enrichment (6-mer frequency, TF over GST control); in test [3], 1.49 fold enrichment (6-mer frequency, TF over GST control); in test [4] it was 1.51 fold enrichment (6-mer frequency, TF over GST control); in test [5] it was 1.41 fold enrichment (6-mer frequency, TF over GST control); in test [6], 1.36 fold enrichment (6-mer frequency, TF over GST control). In addition, the binding signal in test [7] is 1.19 fold enrichment (6-mer frequency, TF over GST control); in [8], 1.2 fold enrichment (6-mer frequency, TF over GST control); in test [9] it was 1.3 fold enrichment (6-mer frequency, TF over GST control); in test [10], 1.24 fold enrichment (6-mer frequency, TF over GST control).

On to AATTCC, for which the binding signal was 2.05 fold enrichment (6-mer frequency, TF over GST control) in test [1]; 2.1 fold enrichment (6-mer frequency, TF over GST control) in test [2]; 2.07 fold enrichment (6-mer frequency, TF over GST control) in test [3]; 1.93 fold enrichment (6-mer frequency, TF over GST control) in test [4]; 1.92 fold enrichment (6-mer frequency, TF over GST control) in test [5]; 1.55 fold enrichment (6-mer frequency, TF over GST control) in test [6]. Further, the binding signal in test [7] was 2.11 fold enrichment (6-mer frequency, TF over GST control); in test [8], 1.7 fold enrichment (6-mer frequency, TF over GST control); in test [9], 2.04 fold enrichment (6-mer frequency, TF over GST control); in test [10], 1.95 fold enrichment (6-mer frequency, TF over GST control).
